About 83,000 compounds went through this panel and 20% of them were active in at least one assay; those are over-represented in the sample as a whole.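 Compound tested at a single concentration for 48 hours in 96-well plates; a percent growth value below 10 was scored as active.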 A number with no mark means an inactive call. Activity calls are given as the source filed them.
Legend:
Assay in all cases: NCI-60 one-dose screen, 48 h (100 = growth as untreated, 0 = no growth, -100 = all killed)
Details in all cases: 10 µM unless noted
[1] = test system: SK-MEL-2 melanoma
[2] = test system: EKVX NSCLC
[3] = test system: SN12C renal
[4] = test system: UO-31 renal
[5] = test system: TK-10 renal
[6] = test system: ACHN renal
[7] = test system: CAKI-1 renal
[8] = test system: A498 renal
[9] = test system: CCRF-CEM leukemia
[10] = test system: MOLT-4 leukemia
[11] = test system: SR leukemia
[12] = test system: RPMI-8226 leukemia
[13] = test system: OVCAR-8 ovarian
[14] = test system: OVCAR-5 ovarian
[15] = test system: OVCAR-4 ovarian
[16] = test system: SK-OV-3 ovarian
[17] = test system: IGROV1 ovarian
[18] = test system: OVCAR-3 ovarian
[19] = test system: HS 578T breast
[20] = test system: NCI/ADR-RES ovarian

| Compound | growth [1] | growth [2] | growth [3] | growth [4] | growth [5] | growth [6] | growth [7] | growth [8] | growth [9] | growth [10] | growth [11] | growth [12] | growth [13] | growth [14] | growth [15] | growth [16] | growth [17] | growth [18] | growth [19] | growth [20] |
| --- | --- | --- | --- | --- | --- | --- | --- | --- | --- | --- | --- | --- | --- | --- | --- | --- | --- | --- | --- | --- |
| Cc1ccccc1NC(=O)c1sc2nc3c(cc2c1N)CCCC3 | 26.4% | 45.8% | 37.3% | 45.2% | 57.5% | 51.2% | 51% | -3.82% (active) | 20.9% | 27.4% | 14.3% | 21.3% | 29.7% | 81.6% | 61.8% | 25.1% | 57% | 11.3% | 55.8% | 26.5% |
| CCOC(=O)CC1C(CNC(=O)NC)OC(n2cnc3c(NC(=O)Nc4ccccc4)ncnc32)C1O[Si](C)(C)C(C)(C)C (stereo not given) | 54.3% | 63.7% | 60.7% | 57% | 43.5% | 68.7% | 81.6% | 71.3% | 49.9% | 50.1% | 28.2% | 11.2% | 65.4% | 99.6% | 61.2% | 93.6% | 51.1% | 79.6% | 43.9% | 85.6% |
| O=C1Nc2ccccc2/C1=C/c1cccn1CCCCCCn1c2ccccc2c(=O)c2ccccc21 | 86.3% | 65.3% | 93.6% | 56.2% | 78.7% | 89.7% | 72.6% | 103% | 49.8% | 50.9% | 80.8% | 25.3% | 47.5% | 82.2% | 53.8% | 87.2% | 88% | 64.9% | 96.3% | 71.8% |
| CN(C)C(=O)OCc1ccc2c(Cl)cc(Cl)c(O)c2n1 | 50.1% | 30.5% | 36.6% | 27.2% | 64.2% | 27.2% | 18.6% | 68% | 23% | 22.1% | 34.3% | 34.7% | 22.6% | 77.4% | 20.8% | 50.1% | 40.9% | 30.6% | 71.8% | 14.8% |
| CN1CCN(Cc2ccc(NC(=O)c3cncc(C#Cc4c(N)ncc5c(F)cccc45)c3)cc2C(F)(F)F)CC1 | -65.4% (active) | 10.6% | -92.6% (active) | -86.2% (active) | -95.1% (active) | -79% (active) | -70.4% (active) | -1.72% (active) | -39.8% (active) | -72.4% (active) | -49% (active) | -26.5% (active) | -72.8% (active) | -33.3% (active) | -59.1% (active) | 2.69% (active) | -69.4% (active) | -84.8% (active) | -25.8% (active) | -45.1% (active) |
| CC/C(=C(/c1ccc(Cl)cc1)c1ccc(OCCN2CCCCCC2)cc1)c1ccccc1 | 98.7% | 85% | 77% | 61.8% | 102% | 103% | 85.1% | 80.2% | 44.3% | 68.8% | 6.94% (active) | 48.9% | 84.8% | 85.2% | 79.6% | 114% | 97.3% | 93.9% | 89.7% | 90.8% |
| COC(=O)c1nc(-c2ccccc2)oc1S(=O)(=O)NCC(c1ccc(Cl)cc1)N1CCCCC1 (stereo not given) | 93.8% | 104% | 75.5% | 61.2% | 67.3% | 68.2% | 49.4% | 96.4% | -19.2% (active) | 1.79% (active) | -3.58% (active) | 20% | 57% | 90.8% | 89.3% | 95.5% | 56.5% | 57.5% | 100% | 89% |
| CCOc1ccccc1NC(=O)CCC(=O)OC | 121% | 94.3% | 108% | 81.8% | 98.7% | 106% | 92.4% | 100% | 108% | 94.8% | 97.8% | 104% | 119% | 110% | 95.4% | 103% | 100% | 108% | 106% | 113% |
| CC(=O)c1c(/C=C/c2ccc(C)cc2)c2ccccc2[nH]c1=O | 107% | 95.1% | 83.2% | 49.6% | 106% | 91% | 67.6% | 81.2% | 105% | 87.1% | 99.5% | 91.5% | 86.8% | 100% | 88.9% | 90.2% | 57.4% | 92.5% | 85.9% | 85.8% |
| C#Cc1cccc(Nc2nc(Cl)nc3cc(NC(=O)CCl)ccc23)c1 | -75.9% (active) | -76.5% (active) | -70.7% (active) | -96% (active) | -96.3% (active) | -98% (active) | -96.9% (active) | 59.6% | -17.4% (active) | -24.9% (active) | -39.7% (active) | -47.6% (active) | -23.9% (active) | -92% (active) | -66.4% (active) | -18.9% (active) | -59.8% (active) | -88.1% (active) | -14% (active) | -14.4% (active) |
| Brc1ccc(-c2nn(-c3ccccc3)cc2-c2nn[nH]n2)s1 | 96.2% | 83.5% | 80% | 52.8% | 102% | 89.5% | 88.1% | 65.7% | 90.9% | 99.1% | 87.4% | 89.5% | 96.3% | 108% | 92.7% | 98.2% | 102% | 96.5% | 89.9% | 103% |
| NCCCCCNc1noc(Cc2c[nH]c3cc(Br)ccc23)n1 | 4.12% (active) | 33% | 42.7% | 41.8% | 38.6% | 52.2% | 35.3% | 16.1% | 2.39% (active) | 29.3% | 10.5% | 4.37% (active) | 28.4% | 58.1% | 46.8% | -1.93% (active) | 34.5% | -50.2% (active) | 19.8% | -13.6% (active) |
| O=C(Nc1ccc2[nH]ncc2c1)c1csc(Nc2ccccc2)n1 | 29.6% | 45.8% | 41.1% | 45.5% | 48.1% | 56.5% | 36.5% | 22.2% | 19.4% | 43.9% | 22.8% | 7.99% (active) | 35.9% | 64.5% | 61.6% | 50.7% | 54.9% | 13.1% | 38.3% | 16.5% |
| Cc1cc(C)n(C(=O)CSc2nc3sc4c(c3c(=O)n2-c2ccccc2)CCCCC4)n1 | 98.3% | 97% | 91.9% | 90.6% | 101% | 100% | 95.2% | 99.5% | 95.5% | 95.2% | 97.8% | 103% | 100% | 105% | 94.2% | 99% | 107% | 104% | 96.8% | 104% |
| C#CC#CC#CC#CC#CC#CC#CC#CC[C@@H]1OC[C@H](COC(=O)O[C@@H](C(=O)O[C@H]2C[C@@]3(O)[C@@H](OC(=O)c4ccccc4)[C@@H]4[C@]5(OC(C)=O)CO[C@@H]5C[C@H](O)[C@@]4(C)C(=O)[C@H](OC(C)=O)C(=C2C)C3(C)C)[C@@H](NC(=O)c2ccccc2)c2ccccc2)O1 | 44.2% | 65.8% | 38.6% | 99.6% | 93.3% | 79.3% | 71% | 21.3% | 13.8% | 30.9% | 20.5% | 9.65% (active) | 33.8% | 24.3% | 62.9% | 51.7% | 32.6% | 7.3% (active) | 5.42% (active) | 102% |
| N#CC1=C(N)Oc2c(ccc3ccccc23)C1c1cc2ccccc2n2nnnc12 (stereo not given) | 12% | 52.1% | 27.3% | 25.9% | 37.3% | 22.7% | 31.6% | -2.46% (active) | -5.43% (active) | 10.6% | 3.88% (active) | -8.74% (active) | 26.6% | 39.4% | 65% | 12.5% | 33.3% | -20.7% (active) | 17.7% | 0.93% (active) |

Reference: PubChem BioAssay (NCI)
